Molecules are shown by their SMILES. This is part of a sample that, as a whole, favours compounds with a hit. Of some 83,000 tested, about 20% had one in any assay.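 The endpoint reported here, percent growth, reads 100 for growth as untreated, 0 for no net growth and -100 for all cells dead.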 Unmarked numbers belong to inactive results. Activity calls are given as the source filed them. The calls were made as follows: active = growth percent below 10; inactive = the rest.

This is an account of results in PubChem BioAssay (NCI).

Test systems include SK-MEL-2 melanoma; EKVX NSCLC; SN12C renal; UO-31 renal; TK-10 renal; ACHN renal; CAKI-1 renal; A498 renal; MOLT-4 leukemia; SR leukemia; RPMI-8226 leukemia; OVCAR-8 ovarian; OVCAR-5 ovarian; OVCAR-4 ovarian; SK-OV-3 ovarian; OVCAR-3 ovarian; HS 578T breast; NCI/ADR-RES ovarian; IGROV1 ovarian.
What all share (test): NCI-60 one-dose screen, 48 h (100 = growth as untreated, 0 = no growth, -100 = all killed)
Holding throughout (details): 10 µM unless noted

In the case of `COc1ccc2c(c1)O/C(=C/c1ccc(OCC(=O)c3ccccc3)cc1)C2=O`, the growth with SK-MEL-2 melanoma was 108%; in the assay with EKVX NSCLC it was 97%; with SN12C renal, 107%; with UO-31 renal, -29.2% (active); in the assay on TK-10 renal, 115%; with ACHN renal it was 99.5%. Further, the growth in the assay on CAKI-1 renal was 103%; in the assay with A498 renal, 170%; in the assay with MOLT-4 leukemia it was 90.3%; in the assay on SR leukemia, 72.7%; in the assay with RPMI-8226 leukemia, 99.7%; in the assay on OVCAR-8 ovarian, 111%. The growth in the assay on OVCAR-5 ovarian is 88.6%; in the assay on OVCAR-4 ovarian, 113%; with SK-OV-3 ovarian, 125%; in the assay on OVCAR-3 ovarian, 90.1%; with HS 578T breast it was 350%; in the assay with NCI/ADR-RES ovarian it was 93.1%.

Take `O=C(COc1ccc(/C=C2\Oc3ccccc3C2=O)cc1)Nc1nc2ccccc2s1`: the growth in the assay with SK-MEL-2 melanoma was 106%; in the assay on EKVX NSCLC, 42.8%; in the assay with SN12C renal it was 64.4%; in the assay on UO-31 renal, -77.2% (active); in the assay with TK-10 renal it was 134%; with ACHN renal, 72.7%. The growth is -83% (active) in the assay with CAKI-1 renal; 115% in the assay on A498 renal; -48.8% (active) in the assay on MOLT-4 leukemia; -71.9% (active) with SR leukemia; -56.8% (active) in the assay on RPMI-8226 leukemia; 18.8% in the assay with OVCAR-8 ovarian. Further, the growth in the assay on OVCAR-5 ovarian was 67.8%; in the assay with OVCAR-4 ovarian it was 89.9%; in the assay on SK-OV-3 ovarian, 116%; in the assay on OVCAR-3 ovarian, 66.5%; in the assay on HS 578T breast, 88.5%; in the assay on NCI/ADR-RES ovarian, 75.5%.

With `CCCCCCCC/C=C\CCCCCCCCOc1ccccc1CC(=O)NCC[N+](C)(C)C`, the growth in the assay with SK-MEL-2 melanoma was 96.4%; in the assay with EKVX NSCLC, 83.4%; with SN12C renal, 67.5%; in the assay on UO-31 renal, 79.6%; in the assay with TK-10 renal, 9.37% (active); with ACHN renal, 68.2%. For the same compound, the growth with CAKI-1 renal was 50.7%; in the assay with A498 renal, 100%; in the assay on MOLT-4 leukemia, 77.3%; in the assay with SR leukemia, 23.6%; with RPMI-8226 leukemia, 56.1%; with OVCAR-5 ovarian, 25%. The growth in the assay with OVCAR-4 ovarian was 78.7%; with SK-OV-3 ovarian it was 81.9%; in the assay with IGROV1 ovarian, 28.9%; in the assay on OVCAR-3 ovarian, 83.2%; in the assay with HS 578T breast, 91.8%; in the assay with NCI/ADR-RES ovarian, 104%.

On to `CN(C)CC1=NC2SC=C(c3ccccc3)C2C(=O)N1CC#N` (stereo unspecified), for which the growth with SK-MEL-2 melanoma was 104%; in the assay on EKVX NSCLC, 95.9%; in the assay with SN12C renal, 109%; with UO-31 renal, 13.2%; in the assay with TK-10 renal it was 95.3%; in the assay with ACHN renal, 104%. Besides, the growth in the assay with CAKI-1 renal is 97.5%; in the assay on A498 renal, 103%; in the assay on MOLT-4 leukemia, 82%; in the assay with SR leukemia it was 70.4%; with RPMI-8226 leukemia it was 49.6%; in the assay with OVCAR-5 ovarian, 89.7%. The growth is 85.3% with OVCAR-4 ovarian, 119% in the assay with SK-OV-3 ovarian, 110% with OVCAR-3 ovarian and 118% with HS 578T breast.

`Cc1ccc(C(=O)COc2cccc(/C=C3\Oc4ccccc4C3=O)c2)cc1`: the growth in the assay with SK-MEL-2 melanoma was 105%; with EKVX NSCLC, 97.1%; with SN12C renal, 105%; in the assay with UO-31 renal it was -37.1% (active); in the assay on TK-10 renal it was 114%; in the assay on ACHN renal it was 97.6%. Besides, the growth in the assay with CAKI-1 renal is 47.6%; with A498 renal it was 147%; in the assay on MOLT-4 leukemia, 73.8%; in the assay on SR leukemia, 71.9%; in the assay with RPMI-8226 leukemia, 106%; in the assay with OVCAR-8 ovarian, 106%. Also, the growth in the assay with OVCAR-5 ovarian is 106%; with OVCAR-4 ovarian it was 85.7%; in the assay on SK-OV-3 ovarian, 134%; with OVCAR-3 ovarian, 96.6%; with HS 578T breast, 322%; in the assay on NCI/ADR-RES ovarian it was 88.3%.

`O=C(COc1ccc(/C=C2\Oc3ccccc3C2=O)cc1)Nc1nc2c(s1)CCCC2`: the growth in the assay on SK-MEL-2 melanoma is 84%; in the assay on EKVX NSCLC, 26.4%; with SN12C renal, 46%; in the assay with UO-31 renal, -59.9% (active); in the assay with TK-10 renal, 79.7%; with ACHN renal, 65.5%. Further, the growth with CAKI-1 renal was -98.4% (active); with A498 renal, 110%; in the assay on MOLT-4 leukemia, -64.3% (active); in the assay on SR leukemia, -90.7% (active); with RPMI-8226 leukemia, -86.3% (active); with OVCAR-5 ovarian it was 61.7%. Besides, the growth is 75.6% in the assay on OVCAR-4 ovarian; 27.3% in the assay with SK-OV-3 ovarian; 29.3% with OVCAR-3 ovarian; 69.2% in the assay with HS 578T breast; 78.8% in the assay on NCI/ADR-RES ovarian.

As for `Cc1ccc2nc(NC(=O)CSc3nc(Nc4ccc([N+](=O)[O-])cc4)c(C#N)c(-c4ccccc4)n3)sc2c1`, the growth in the assay with SK-MEL-2 melanoma was 104%; with EKVX NSCLC it was 91.1%; in the assay on SN12C renal it was 97.9%; in the assay with UO-31 renal, 78.8%; with TK-10 renal, 101%; in the assay on ACHN renal, 90.7%. Also, the growth was 87.9% with CAKI-1 renal; 116% with A498 renal; 97.8% in the assay with MOLT-4 leukemia; 47.6% in the assay on SR leukemia; 80% with RPMI-8226 leukemia; 91.5% in the assay with OVCAR-8 ovarian. In addition, the growth was 88.4% in the assay with OVCAR-4 ovarian; 98.3% in the assay on SK-OV-3 ovarian; 76.1% in the assay on IGROV1 ovarian; 102% in the assay on OVCAR-3 ovarian; 85% in the assay on HS 578T breast; 95% with NCI/ADR-RES ovarian.

For `NS(=O)(=O)c1cnccc1Oc1cccc2cccnc12`, the growth in the assay with SK-MEL-2 melanoma is 107%; in the assay on EKVX NSCLC, 97.1%; with SN12C renal it was 99.4%; in the assay with UO-31 renal, 78.3%; in the assay on TK-10 renal, 107%; in the assay with ACHN renal, 102%. For the same compound, the growth in the assay with CAKI-1 renal was 111%; in the assay on A498 renal, 99.1%; in the assay on MOLT-4 leukemia it was 93%; in the assay on SR leukemia, 86%; in the assay with RPMI-8226 leukemia, 88.4%; in the assay with OVCAR-8 ovarian, 54.1%. For the same compound, the growth in the assay on OVCAR-5 ovarian was 82.9%; in the assay with OVCAR-4 ovarian, 118%; with SK-OV-3 ovarian it was 77.8%; with OVCAR-3 ovarian, 113%; in the assay with HS 578T breast, 88.7%; in the assay on NCI/ADR-RES ovarian, 107%.
